Results published in PubChem BioAssay (NCATS).
Inconclusive results are not listed. Activity calls are given as the source filed them. Calls come from the whole dose curve; as a rule, active = well fitted curve in the direction sought with a large enough effect; inconclusive = small, poorly fitted or top-dose-only effect, or another doubt; inactive = no such curve, though single readings can be large; an effect the other way counts as inactive or inconclusive.

Columns and labels:
[1] = MultiTox-Fluor Cytotoxicity Assay - LYMP1-001 - Dead Cells (AID 946);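 note: cells exposed to compound for 16 h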
Outline: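 Seed 2500 LYMP1-001 cells/well, incubate 5 hr at 37 C; add compound, 16 hr at 37 C; add MultiTox-Fluor reagent, 60 min RT; read dead-cell fluorescence Ex/Em=485/520. Normalize to DMSO and 15 uM tetraoctylammonium bromide.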

[2] = MultiTox-Fluor Cytotoxicity Assay - LYMP1-001 - Live Cells (AID 947)
[3] = Cell Viability - LYMP1-002 - Assay at 16 hr (AID 948)
Outline: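 In this qHTS, lymphoblastoid LYMP1-002 cells (human) receive compounds for 16 hr at 37 C. Viability is taken from CellTiter-Glo ATP luminescence, and AC50 derives from standard Hill fits.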

[4] = MultiTox-Fluor Cytotoxicity Assay - LYMP1-002 - Live Cells (AID 955);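 note: cells exposed to compound for 16 hours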
Outline: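 Human lymphoblastoid LYMP1-002 cells, 2500/well, treated 16 h at 37 C in complete medium. Live-cell protease activity via GF-AFC fluorescence (Ex/Em 405/510) after 60 min reagent incubation; AC50 from Hill fits.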

[5] = MultiTox-Fluor Cytotoxicity Assay - LYMP1-003 - Dead Cells (AID 961);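 note: cells exposed to compound for 16 h at 37 °C; nearly all actives have a fitted effect of over 70% in size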
Outline: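 LYMP1-003 lymphoblastoid, 2500 cells/well, 5 hr settle then 16 hr cpd at 37 C; MultiTox-Fluor reagent 60 min RT; Ex/Em 485/520 dead-cell signal; norm. DMSO = 0%, 15 uM tetraoctylammonium bromide = 100%; Hill AC50.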

[6] = MultiTox-Fluor Cytotoxicity Assay - LYMP1-003 - Live Cells (AID 962);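 note: cells exposed to compound for 16 hours at 37 °C; cytotoxic hits lower the live-cell protease signal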
Outline: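 LYMP1-003 lymphoblastoid cells, 2500/well in complete medium, treated 16 h at 37 C; live-cell protease cleavage of GF-AFC read by fluorescence (Ex/Em 405/510) after 60 min reagent; AC50 from Hill fits of concentration-response.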

[7] = Cell Viability - LYMP1-003 - Assay at 24 hr (AID 963)
Outline: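 Human lymphoblastoid LYMP1-003 cells, 2500/well, treated 24 h at 37 C in complete medium. Viability read as intracellular ATP by CellTiter-Glo luminescence after 30 min at room temperature; AC50 from Hill-equation fits of qHTS concentration-response.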

[8] = Cell Viability - LYMP1-003 - Assay at 40 hr (AID 964); note: series mostly up to about 92 µM; nearly all actives have a fitted effect of over 60% in size
Outline: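 LYMP1-003 human lymphoblastoid cells, 2500/well, preincubated 5 h at 37 C, then treated with compound for 40 h at 37 C. Intracellular ATP read by CellTiter-Glo luminescence after 30 min at room temperature; AC50 from Hill-equation fits.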

[9] = Cell Viability - LYMP2-003 (AID 965);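 note: cells exposed to compounds for 24 h before reading; nearly all actives have a fitted effect of over 50% in size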
Outline: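 qHTS, human lymphoblastoid line, 2500 cells/well, complete medium. 24 h drug, 37 C. ATP-based luminescent readout; Hill-fit AC50.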

[10] = Cell Viability - LYMP2-004 (AID 966); note: nearly all actives have a fitted effect of over 65% in size
Outline: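 Lymphoblastoid LYMP2-004 cells, 2500 per well, were preincubated for 5 hr and then treated with compound for 24 h at 37 C in complete medium. Viability was read as cellular ATP by CellTiter-Glo luminescence, and AC50 values were taken from Hill fits to concentration-response data.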

[11] = Cell Viability - LYMP2-005 (AID 967); note: series mostly up to about 92 µM
Outline: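 Luciferase-based ATP quantitation served as the viability measure in human lymphoblastoid LYMP2-005 cells exposed to test compounds for 24 h at 37 C in complete culture medium. Potency (AC50) was obtained by fitting concentration-response curves with the Hill equation.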

[12] = Cell Viability - LYMP2-009 (AID 968); note: series mostly up to about 92 µM; nearly all actives have a fitted effect of over 55% in size
[13] = Cell Viability - LYMP2-011 (AID 969); note: nearly all actives have a fitted effect of over 60% in size
Outline: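 2500 cells/well in complete medium, compound-treated 24 h at 37 C. Viability read as intracellular ATP by CellTiter-Glo luminescence after 30 min at room temperature. AC50 from Hill fits of qHTS concentration-response data.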

[14] = Cell Viability - LYMP2-013 (AID 970); note: series mostly up to about 92 µM; nearly all actives have a fitted effect of over 55% in size
Outline: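 Human lymphoblastoid LYMP2-013 cells, 2500/well, treated 24 h at 37 C in complete medium; viability as intracellular ATP by CellTiter-Glo luminescence after 30 min. AC50 from Hill fits of qHTS concentration-response.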

[15] = Cell Viability - LYMP2-015 (AID 971); note: nearly all actives have a fitted effect of over 55% in size
Outline: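 LYMP2-015 human lymphoblastoid cells (2500/well) in complete medium, compound-treated 24 h at 37 C; viability read as cellular ATP by CellTiter-Glo luminescence after 30 min at room temperature. AC50 from Hill-equation fits of qHTS concentration-response data.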

[16] = Cell Viability - LYMP2-017 (AID 972); note: series mostly up to about 92 µM; nearly all actives have a fitted effect of over 55% in size
Outline: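 LYMP2-017 human lymphoblastoid cells (2500/well) settled 5 hr at 37 C, then exposed to compound 24 hr at 37 C in complete medium. Viability taken as intracellular ATP by CellTiter-Glo luminescence after 30 min at RT; AC50 from Hill fits.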

[17] = Cell Viability - LYMP2-019 (AID 973); note: nearly all actives have a fitted effect of over 55% in size
Outline: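 Human lymphoblastoid LYMP2-019 cells (2500/well) preincubated 5 h at 37 C, then treated 24 h at 37 C in complete medium. Viability by CellTiter-Glo ATP luminescence after 30 min at room temperature; AC50 from Hill fits.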

[18] = Cell Viability - LYMP2-021 (AID 974)
Outline: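 Human lymphoblastoid LYMP2-021 cells, 2500/well in complete medium, treated 24 hours at 37 C. Intracellular ATP by CellTiter-Glo luminescence (30 min, RT); AC50 from Hill fits of concentration-response.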

[19] = Cell Viability - LYMP2-023 (AID 975)
Outline: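 LYMP2-023 human lymphoblastoid cells, 2500/well, preincubated 5 hr at 37 C, then compound-treated 24 hr at 37 C in complete medium. CellTiter-Glo luminescence (ATP) after 30 min at room temperature; AC50 from Hill-equation fits; tetraoctylammonium bromide positive control.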

[20] = MultiTox-Fluor Cytotoxicity Assay - LYMP1-002 - Dead Cells (AID 960);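 note: cells exposed to compound for 16 h at 37 °C; nearly all actives have a fitted effect of over 60% in size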
Outline: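 Human lymphoblastoid LYMP1-002 cells, 2500/well, treated 16 h at 37 C; dead-cell protease cleavage of bis-AAF-R110 read by fluorescence (485/520); normalized to DMSO and 15 uM tetraoctylammonium bromide; AC50 from Hill fit.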

Measured: Potency

FC(F)(F)c1ccccc1Cl
not listed: [20]
inactive: all other assays above

c1ccc(Oc2ccccc2)cc1
not listed: [9] | [20]
inactive: all other assays above

O=C(O)c1ccccc1[N+](=O)[O-]
not listed: [20]
inactive: all other assays above

N#CC1(O)CCCCC1
not listed: [4]
inactive: all other assays above

O=Cc1ccc(C(=O)O)cc1
not listed: [20]
inactive: all other assays above

Cc1cccc(Br)c1
not listed: [20]
inactive: all other assays above

c1ccc2n[nH]nc2c1
not listed: [7] | [20]
inactive: all other assays above

O=[N+]([O-])c1cc(C(F)(F)F)ccc1Cl
not listed: [4]
inactive: all other assays above

O=C(O)CN(CC(=O)O)CC(=O)O
not listed: [7] | [20]
inactive: all other assays above

CCC1CO1 (stereo unspecified)
not listed: [20]
inactive: all other assays above

O=C1OC(=O)c2cc([N+](=O)[O-])ccc21
not listed: [3]
inactive: all other assays above

CCCCOCCOCCSC#N
not listed: [4] | [13]
inactive: all other assays above

CCCCCCCCC/C=C/CC1CC(=O)OC1=O (stereo unspecified)
not listed: [4] | [16] | [20]
inactive: all other assays above
